# The full ranking holds about 2,900 compounds; the median of “NF-kB SEAP reporter activity, fold change vs agonist alone” is about 0.99, and the highest 2% start at about 2.6. What follows is part of a selection rich in the highest values, with near analogues and random picks from the rest.
# Experiments:
# [1] = test system: RAW-Dual; assay: NF-kB SEAP reporter activity, fold change vs agonist alone; higher = enhanced NF-kB activity
# Procedure, shortened: (§1)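 After 50 nL of library stock was delivered by pin tool to RAW-Dual macrophages (50,000 cells/well, DMEM, 384-well plates), a PRR agonist was added 1 h later and the plates were kept at 37 °C, 5% CO2. Twenty hours later, IRF was read from supernatant by QuantiLuc luminescence and NF-κB by QuantiBlue absorbance at 620 nm. Reporter activity is stated as fold change over agonist-alone wells. Wells with IncuCyte confluency under 70% of agonist controls in both mask sets were counted as cytotoxic.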
# [2] = test system: RAW-Dual; assay: NF-kB SEAP reporter activity, fold change vs agonist alone; cytotoxicity flag (confluency mask): cytotoxic (confluency <70% of control); library stock concentration (final ~1000-fold dilution): 10 mM; higher = enhanced NF-kB activity
# Procedure, shortened: as §1
# [3] = test system: RAW-Dual; assay: NF-kB SEAP reporter activity, fold change vs agonist alone; cytotoxicity flag (confluency mask): not cytotoxic; library stock concentration (final ~1000-fold dilution): 10 mM; higher = enhanced NF-kB activity
# Procedure, shortened: as §1
# [4] = test system: RAW-Dual; assay: NF-kB SEAP reporter activity, fold change vs agonist alone; cytotoxicity flag (confluency mask): not cytotoxic; library stock concentration (final ~1000-fold dilution): .1 mM; higher = enhanced NF-kB activity
# Procedure, shortened: as §1
# [5] = library stock concentration (final ~1000-fold dilution): 10 mM, cytotoxicity flag (confluency mask): cytotoxic (confluency <70% of control), agonist: Imiquimod (TLR7) […]
# [6] = library stock concentration (final ~1000-fold dilution): 10 mM, cytotoxicity flag (confluency mask): cytotoxic (confluency <70% of control), agonist: MPLA (TLR4) […]
# [7] = agonist: ODN 1826 (TLR9) 0.5 ug/mL
# [8] = agonist: Pam2CSK4 (TLR2/6) 0.1 ug/mL
# [9] = agonist: Pam3CSK4 (TLR2/1) 0.1 ug/mL
# [10] = library stock concentration (final ~1000-fold dilution): 10 mM, cytotoxicity flag (confluency mask): not cytotoxic, agonist: Imiquimod (TLR7) […]
# [11] = library stock concentration (final ~1000-fold dilution): 10 mM, cytotoxicity flag (confluency mask): not cytotoxic, agonist: MPLA (TLR4) […]
compound,measurement,setting,value
O=C(CBr)N1CC([N+](=O)[O-])([N+](=O)[O-])C1,NF-kB SEAP reporter activity,[1]; [5],0.542
same,NF-kB SEAP reporter activity,[1]; [6],0.295
same,NF-kB SEAP reporter activity,[2]; agonist: LPS (TLR4) 0.1 ug/mL,0.335
same,NF-kB SEAP reporter activity,[2]; [7],0.252
same,NF-kB SEAP reporter activity,[2]; [8],0.0912
same,NF-kB SEAP reporter activity,[2]; [9],0.189
CC1=CC2Cc3[nH]c(=O)ccc3C3(C1)NCCCC23 (stereo not drawn),NF-kB SEAP reporter activity,[1]; [10],0.933
same,NF-kB SEAP reporter activity,[1]; [11],1.03
same,NF-kB SEAP reporter activity,[3]; agonist: LPS (TLR4) 0.1 ug/mL,1.12
same,NF-kB SEAP reporter activity,[3]; [7],0.952
same,NF-kB SEAP reporter activity,[3]; [8],1.11
same,NF-kB SEAP reporter activity,[3]; [9],1.22
Cc1c(C(C)C2NCC(C)CC2O)ccc2c1CC1C2CC=C2CC(O)CCC21C (stereo not drawn),NF-kB SEAP reporter activity,[1]; [10],0.945
same,NF-kB SEAP reporter activity,[1]; [11],1.15
same,NF-kB SEAP reporter activity,[3]; agonist: LPS (TLR4) 0.1 ug/mL,1.1
same,NF-kB SEAP reporter activity,[3]; [7],1.02
same,NF-kB SEAP reporter activity,[3]; [8],0.866
same,NF-kB SEAP reporter activity,[3]; [9],1.03
Cc1sc2c(c1C)C(c1ccc(Cl)cc1)=NC(CC(=O)OC(C)(C)C)c1nnc(C)n1-2 (stereo not drawn),NF-kB SEAP reporter activity,[1]; [5],2.49
same,NF-kB SEAP reporter activity,[1]; [6],2.26
same,NF-kB SEAP reporter activity,[2]; agonist: LPS (TLR4) 0.1 ug/mL,2.05
same,NF-kB SEAP reporter activity,[2]; [7],1.9
same,NF-kB SEAP reporter activity,[2]; [8],0.784
same,NF-kB SEAP reporter activity,[2]; [9],1.19
CCNC(=O)CC1N=C(c2ccc(Cl)cc2)c2cc(OC)ccc2-n2c(C)nnc21 (stereo not drawn),NF-kB SEAP reporter activity,[1]; [10],1.41
same,NF-kB SEAP reporter activity,[1]; [11],2.47
same,NF-kB SEAP reporter activity,[3]; agonist: LPS (TLR4) 0.1 ug/mL,2.57
same,NF-kB SEAP reporter activity,[3]; [7],1.9
same,NF-kB SEAP reporter activity,[3]; [8],0.886
same,NF-kB SEAP reporter activity,[3]; [9],1.43
O.O=C1C=CCC2C3CCCN4CCCC(CN12)C34 (stereo not drawn),NF-kB SEAP reporter activity,[1]; [10],0.531
same,NF-kB SEAP reporter activity,[1]; [11],0.792
same,NF-kB SEAP reporter activity,[3]; agonist: LPS (TLR4) 0.1 ug/mL,1.41
same,NF-kB SEAP reporter activity,[3]; [7],0.558
same,NF-kB SEAP reporter activity,[3]; [8],0.957
same,NF-kB SEAP reporter activity,[3]; [9],1.11
COc1ccc(CC2NCC(O)C2OC(C)=O)cc1 (stereo not drawn),NF-kB SEAP reporter activity,[1]; [5],0.133
same,NF-kB SEAP reporter activity,[1]; [6],0.231
same,NF-kB SEAP reporter activity,[2]; agonist: LPS (TLR4) 0.1 ug/mL,0.216
same,NF-kB SEAP reporter activity,[2]; [7],0.171
same,NF-kB SEAP reporter activity,[2]; [8],0.0635
same,NF-kB SEAP reporter activity,[2]; [9],0.145
Cc1sc2c(c1C)C(c1ccc(Cl)cc1)=NC(CC(=O)Nc1ccc(O)cc1)c1nnc(C)n1-2 (stereo not drawn),NF-kB SEAP reporter activity,[1]; [10],1.49
same,NF-kB SEAP reporter activity,[1]; [11],2.56
same,NF-kB SEAP reporter activity,[3]; agonist: LPS (TLR4) 0.1 ug/mL,3.19
same,NF-kB SEAP reporter activity,[3]; [7],2.24
same,NF-kB SEAP reporter activity,[3]; [8],0.856
same,NF-kB SEAP reporter activity,[3]; [9],1.74
Cc1sc2c(c1C)C(c1ccc(Cl)cc1)=NC(CC(N)=O)c1nnc(C)n1-2 (stereo not drawn),NF-kB SEAP reporter activity,[1]; [10],1.43
same,NF-kB SEAP reporter activity,[1]; [11],2.38
same,NF-kB SEAP reporter activity,[3]; agonist: LPS (TLR4) 0.1 ug/mL,2.51
same,NF-kB SEAP reporter activity,[3]; [7],1.97
same,NF-kB SEAP reporter activity,[3]; [8],0.734
same,NF-kB SEAP reporter activity,[3]; [9],1.69
COc1ccc2c(c[n+](C)c3c4cc5c(cc4ccc23)OCO5)c1OC.Cl,NF-kB SEAP reporter activity,[1]; [10],0.228
same,NF-kB SEAP reporter activity,[1]; [11],0.224
same,NF-kB SEAP reporter activity,[3]; agonist: LPS (TLR4) 0.1 ug/mL,0.278
same,NF-kB SEAP reporter activity,[3]; [7],0.195
same,NF-kB SEAP reporter activity,[3]; [8],0.15
same,NF-kB SEAP reporter activity,[3]; [9],0.163
O=c1[nH]c2ccccc2n1C1CCN(Cc2ccc(-c3nc4cc5nc[nH]c5cc4nc3-c3ccccc3)cc2)CC1,NF-kB SEAP reporter activity,[1]; [10],0.45
same,NF-kB SEAP reporter activity,[1]; [11],1.05
same,NF-kB SEAP reporter activity,[3]; agonist: LPS (TLR4) 0.1 ug/mL,1.2
same,NF-kB SEAP reporter activity,[3]; [7],0.187
same,NF-kB SEAP reporter activity,[3]; [8],0.317
same,NF-kB SEAP reporter activity,[3]; [9],0.427
Br.COc1ccc2c(c1)C13CCCCC1C(C2)N(C)CC3.O (stereo not drawn),NF-kB SEAP reporter activity,[1]; [11],0.902
same,NF-kB SEAP reporter activity,[3]; agonist: LPS (TLR4) 0.1 ug/mL,0.802
same,NF-kB SEAP reporter activity,[3]; [7],0.615
same,NF-kB SEAP reporter activity,[3]; [8],0.806
same,NF-kB SEAP reporter activity,[3]; [9],0.824
Br.CN1C2CC(OC(=O)C(CO)c3ccccc3)CC1C1OC12.O.O.O (stereo not drawn),NF-kB SEAP reporter activity,[1]; [10],0.88
same,NF-kB SEAP reporter activity,[1]; [11],1.09
same,NF-kB SEAP reporter activity,[3]; agonist: LPS (TLR4) 0.1 ug/mL,0.989
same,NF-kB SEAP reporter activity,[3]; [7],0.789
same,NF-kB SEAP reporter activity,[3]; [8],1.04
same,NF-kB SEAP reporter activity,[3]; [9],1.12
Cc1cccc(-c2ccnc3c(C(N)=O)cnn23)c1,NF-kB SEAP reporter activity,"[1]; library stock concentration (final ~1000-fold dilution): .1 mM, cytotoxicity flag (confluency mask): not cytotoxic, agonist: Imiquimod (TLR7) […]",0.791
same,NF-kB SEAP reporter activity,"[1]; library stock concentration (final ~1000-fold dilution): .1 mM, cytotoxicity flag (confluency mask): not cytotoxic, agonist: MPLA (TLR4) […]",1.15
same,NF-kB SEAP reporter activity,[4]; agonist: LPS (TLR4) 0.1 ug/mL,1.21
same,NF-kB SEAP reporter activity,[4]; [7],1.28
same,NF-kB SEAP reporter activity,[4]; [8],1.25
same,NF-kB SEAP reporter activity,[4]; [9],1.13

# From the supplement of paper PMC10037445
